Bioassay records deposited in PubChem BioAssay by National Center for Advancing Translational Sciences (NCATS).
ELG1 DNA repair = blocks ELG1-dependent DNA repair in HEK293T cells. HEK293T ELG1-luciferase reporter, luminescence, 16 h; DNA damage induced by 5-fluorouridine. actives 2.3% (n = 330,000). AID 504467. Potency, µM (doses to about 46.1 µM), inactives show top-dose activity change, negative = inhibition, most hits filed as inhibitors; note: potency is the fitted concentration of half-maximal effect; nearly all actives have a fitted effect of over 55% in size
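In this reporter screen, reduction of luminescence relative to DMSO vehicle indicated activity. Compounds and 5-fluorouridine were added together to 2,000 cells per well, incubated for 16 hr at 37 °C, then developed with ONE-Glo.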
Giardia killer = kills Giardia lamblia. Giardia lamblia trophozoite viability. activity change, % at 7.66 µM, hits read low. actives 0.15% (n = 340,000); in the data active = activity change below about -80%; inconclusive = between about -30% and that limit;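 note: parasites exposed to compound for two days anaerobically before the ATP read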
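Killing of trophozoites was scored by loss of ATP luminescence after a 48 hrs anaerobic exposure to compounds at 37 deg C, using 100 cells per well.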
Sfp inh = inhibitors of Bacillus subtilis Sfp phosphopantetheinyl transferase | Q9F4F7 | Biochemical Sfp PPTase activity, qHTS | Potency, µM, without a hit: largest response in the series, negative = inhibition, hits mostly inhibitors | actives 3.5% (n = 310,000) | AID 1490;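 note: the enzyme is Sfp with the accession as filed and its product quenches rhodamine fluorescence; potency is the fitted concentration of half-maximal effect; 0% = enzyme reaction without inhibitor and -100% = no enzyme wells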
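Sfp 15 nM + cpd, 15 min RT; start w/ rhodamine-CoA 5 uM, BHQ-2-YbbR 12.5 uM (final); 50 mM Hepes pH 7.6, 10 mM MgCl2, 0.01% NP-40, 0.01% BSA; read 525/598 nm at 0 and 30 min.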
FBPA coupling cs = inhibits coupling enzyme system, counter-screen for aldolase hits; coupling enzyme system counterscreen, AmpLite Red fluorescence; activity change, negative = inhibition, % at 58.2 µM, hits read low; actives 0.67% (n = 290,000); AID 2472; in the data active = activity change below about -30%
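Fluorescence at 525 nm excitation and 598 nm emission measured inhibition of the coupled detection system without aldolase. Compounds (at 57.5 uM final) were preincubated 10 min at room temperature with coupling enzyme reagent before a 20 min substrate/AmpLite Red step.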
* marks the source's active call; other numbers are inactive results; u = inconclusive; x = no result given. In the library only some 5.5% were active in any assay of this set; here they are far more common. Unless noted, calls come from the whole dose curve; as a rule, active = well fitted curve in the direction sought with a large enough effect; inconclusive = small, poorly fitted or top-dose-only effect, or another doubt; inactive = no such curve, though single readings can be large; an effect the other way counts as inactive or inconclusive. Unless noted, % is set by controls: 0 for no effect and ±100 for the full control effect.

SMILES | ELG1 DNA repair | Giardia killer | Sfp inh | FBPA coupling cs
COc1ccc(/C=C2\SC(=O)N(CC(=O)NCCCn3ccnc3)C2=O)cc1 | u | -16.5 | 2.4% | 0.2
CCOC(=O)c1ccc(CC(=O)c2ccc(O)c(O)c2O)o1 | 3.3% | 3.4 | 6.31µM* | -48.4*
CCOC(=O)c1[nH]c2cc(OC)c(OC)cc2c1N | 10.7% | 1.0 | 44.7µM* | -0.9
CC[C@H](C)[C@@H](NC(=O)O[C@@H]1C(=O)c2ccc(OC)cc2O[C@H]1c1ccc2c(c1)OCO2)C(=O)OC | x | x | 10.1% | 1.3
C=CC[C@@H](CC(=O)N(CCO)Cc1ccccc1)C(=O)N[C@@H](COC(=O)[C@@H](CC=C)Cc1ccc(F)cc1)Cc1c[nH]c2ccccc12 | 18.3µM* | 9.1 | x | x
CC(C)[C@H](NC(=O)c1ccco1)C(=O)Nc1ccc(OC(F)F)cc1 | 0.5% | -1.7 | 15.9% | -0.5
COc1cc(C(=O)N2CCN(c3ncnc4sc(C)c(C)c34)CC2)cc(OC)c1OC | 6.51µM* | -4.7 | 0.5% | 0.5
O=C(CSc1nnc(-c2cc3ccccc3cc2O)n1Cc1ccco1)N1CCc2ccccc2C1 | u | 9.3 | 44.7µM* | 1.1
O=[N+]([O-])c1ccc(/C([O-])=C(/C(=S)NCc2ccco2)[n+]2ccccc2)cc1 | 15.8% | -7.6 | 8.91µM* | -25.4
O=C(C#Cc1ccccc1)c1ccco1 | u | 2.5 | u | 0.3
CCc1ccc(S(=O)(=O)N2CCCC(N3CCN(c4ccc(OC)cc4)CC3)C2)cc1 (configuration not stated) | -12.1% | -23.7 | 12.9% | x
COc1cc(/C=C2/SC(=S)N(Cc3ccccc3)C2=O)ccc1OCC(=O)O | u | 13.0 | -25.3% | 0.8
CS(=O)(=O)Nc1ccccc1Oc1ccccc1 | 1.4% | -20.4 | 8.9% | -0.4
COC(=O)c1sccc1NC(=O)c1c(Cl)cnn1C | 10.6% | 5.6 | 7.5% | x
N#C[C@H]1[C@H](c2ccccc2)[C@](C#N)(C(=O)c2ccccc2)[C@@H]2C=Cc3ccccc3N21 | 12.6µM* | x | 2.3% | x
CCOC(=O)C1C(=O)NC(SC)=C(C#N)C1c1ccccc1F (configuration not stated) | -19.5% | 1.4 | 18.1% | -3.2
Cn1c(N/N=C/c2cc3ccccc3nc2Cl)nc2ccccc21 | u | -87.8* | 79.4µM* | -1.7
CCc1cccc(NC(=O)C2CCN(c3ncnc4sc(C)c(C)c34)CC2)c1 | u | 6.0 | x | x
Cc1ccc2cc(C(c3nnnn3C3CCCC3)N(Cc3cccnc3)Cc3ccco3)c(=O)[nH]c2c1 (configuration not stated) | u | 31.5 | 10µM* | -7.5
Cc1noc(C)c1-c1cc(NC2CC2)ncn1 | x | x | u | -6.8
O=C(NN(c1ccccc1)c1ccccc1)c1ccc([N+](=O)[O-])o1 | -20.8% | -89.3* | 6.6% | -5.6
Cc1nc(C(=O)NNC(=O)c2ccccc2)c(C(F)(F)F)o1 | u | -2.3 | 44.7µM* | -0.5
COC(=O)C1=C(C)N(c2cc(C)cc(C)c2)/C(=C/c2ccc(O)cc2)C1=O | u | 23.1 | 44.7µM* | 0.7
CN(C(=O)c1ccc(C#N)cc1)c1nnc(-c2cnccn2)s1 | -3.7% | 54.0 | 23.0% | -0.2
Cc1ccc(C2CC(=O)NC(SCCC(C)C)=C2C#N)cc1 (configuration not stated) | 1.8% | 3.6 | 44.7µM* | 0.2
SMILES | ELG1 DNA repair | Giardia killer | Sfp inh | FBPA coupling cs
Cc1ccc(C(=O)OCC(=O)N(C)c2c(N)n(Cc3ccccc3)c(=O)[nH]c2=O)s1 | 0.5% | 13.7 | x | x
COc1ccccc1C1NC=C([N+](=O)[O-])C=C1[N+](=O)[O-] (configuration not stated) | -22.7% | u | u | -17.5
COC(=O)c1ccccc1NC(=O)Cn1c(=O)n(Cc2ccccc2)c(=O)c2c(C)c(C)sc21 | 18.9% | -4.3 | 79.4µM* | 1.6
Clc1ccc(-c2nsc(N3CCOCC3)n2)c(Cl)c1 | u | -18.0 | 7.8% | -0.3
COc1ccc(-n2nccc2-c2nn(-c3cccc(OC)c3)c(=O)n(C)c2=O)cc1 | u | 3.5 | 8.5% | 4.4
COc1cc(OC)c(OC)cc1/C=N/NC(=O)CCc1c(C)n[nH]c1C | u | 6.1 | 6.0% | 2.6
O=C(NCc1nnc(SCC(=O)N2CCCCCC2)o1)c1ccccc1F | 1.9% | 13.0 | 14.7% | x
Cc1ccc(N2CC(C)Cn3c2nc2c3c(=O)[nH]c(=O)n2C)cc1C (configuration not stated) | 9.2µM* | 5.2 | 3.9% | 1.1
C/C(=N\Nc1nc2c(s1)CCCC2)c1ccc(Cl)cc1 | u | 1.1 | 50.1µM* | -0.9
CC(=O)Nc1ccc(S(=O)(=O)N2CCN=C2SCc2ccc(F)cc2)cc1 | 2.91µM* | -3.5 | -12.8% | x
CNC(=O)c1cc(Cl)c(OC)c(OC)c1 | u | 7.2 | 44.7µM* | -0.2
CCOC(=O)C1Nc2ccc(C)cc2C2C=CCC12 (configuration not stated) | x | -0.5 | x | x
O=C(NCCSCc1ccco1)Nc1cc(Cl)cc(Cl)c1 | -20.3% | 1.8 | 14.4% | 0.6
COc1cc(C(=O)Oc2cccc(Nc3ncnc4ccccc34)c2)cc(OC)c1OC | 2.91µM* | -11.4 | 11.8% | -0.1
COc1ccc(OC)c(C2CC(=O)N3CN(c4ccc(C)c(Cl)c4)CSC3=C2C#N)c1 (configuration not stated) | 12.6% | 18.9 | 7.08µM* | -12.6
CC(=O)c1cccc(NC(=O)Nc2cccs2)c1 | -26.8% | -0.1 | u | -1.9
COc1ccc(/C=C2/C(=O)ON=C2c2ccccc2)cc1OC | u | 8.1 | 35.5µM* | 1.2
Cc1cccc(OCCCn2c(CCNC(=O)C3CCCCC3)nc3ccccc32)c1 | x | 18.9 | x | x
S=C(N/N=C/c1ccccc1Cl)Nc1ccccc1 | 11.2µM* | -24.5 | 30.1% | 0.5
CCC(C)(C)n1nnnc1C(c1cc2cc(C)ccc2[nH]c1=O)N1CCCC1 (configuration not stated) | -12.4% | -4.5 | 14.1µM* | -8.2
Cc1ccc(NC(=O)c2cc(-n3cnnc3)ccc2Cl)cc1 | -16.4% | -3.4 | 1.5% | 2.0
COc1ccc(CC(=O)OC(C)C(=O)c2ccc(C)cc2)cc1 (configuration not stated) | -21.8% | -3.8 | -1.8% | x
CC(C)n1c(SCC(=O)NC2CC2)nnc1C1CC1 | 1.4% | -7.9 | 1.4% | x
COC(=O)CN1C(=O)S/C(=C/c2cc(C)n(C)c2C)C1=O | u | -4.0 | 12.5% | -7.3
N#Cc1c(C(F)(F)F)cc(C2CC2)nc1N1CCCC1 | u | -8.7 | -17.3% | -33.9*
O=c1cc(O)nc(-c2ccc(Cl)cc2)s1 | 5.8% | 15.9 | 17.8µM* | 1.1
COc1ccccc1/C=N/NC(=O)CSc1ccc2ccccc2n1 | 0.4% | -17.5 | -13.6% | -33.1*
